Screening results: PubChem, several laboratories
Sampled rows, rich in hits. Any-hit rate of the full collection: about 11%.
Autophagy HCS: alters autophagy in cells. MEF GFP-LC3 puncta imaging; test concentration mostly 10 µM. calls only at 10 µM (by protocol). actives 0.98% (n = 190,000);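 active = percentage of spot-positive cells more than 3 SD above its plate mean, without a fluorescence outlier flag or 80% toxicity; inconclusive = no clear call, values can overlap the other calls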;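 note: spot-positive cell cutoff set from DMSO-treated cells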
WT yeast gro inh: growth inhibition of WT yeast, mitochondrial fusion screen. mitochondrial fusion phenotypic screen, WT strain. inhibition, % at 10 µM. actives 2.1% (n = 190,000). AID 1362; in the data active = inhibition above about 58%; tested in S. cerevisiae
Insulin prom inh: TRM-6 insulin promoter activity inhibition. TRM-6 cells (human fetal islet line), insulin promoter-eGFP reporter, imaging; reporter expression induced with tamoxifen. inhibition, % at 2 µM. actives 0.9% (n = 130,000). AID 1273;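 active = inhibition above the mean plus 3 SD, with well images judged a real hit on visual review, cut at about 60% in these data, passing the limit was not always enough; inconclusive = inhibition over the cutoff but images rejected on review; inactive = inhibition not above the cutoff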
L major viab: inhibitors of Leishmania major promastigote growth | Leishmania major promastigotes, resazurin fluorescence viability | inhibition, % at 10 µM | actives 9% (n = 200,000) | AID 1063; in the data active = inhibition above about 50%;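 note: promastigotes grown with compound for 44 hours at 28 °C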
Insulin prom up: MIN6 insulin promoter up-regulation. MIN6 insulin promoter-GFP reporter, high-content imaging; active compounds read high. z-score at 5 µM. actives 0.3% (n = 190,000);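 active = z-score above 3 at 5 µM with at least 500 cells counted in the well; inconclusive = wells under 500 cells, flagged as cytotoxic or low count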
Numbers without * were called inactive; i = inactive; ? = inconclusive; / = no result given; + = active, no number.

SMILES	Autophagy HCS	WT yeast gro inh	Insulin prom inh	L major viab	Insulin prom up
c1ccc(-c2oc3ncnc(NCCCn4ccnc4)c3c2-c2ccccc2)cc1	i	73*	-6	100*	-0.21
COc1cccc(CN2CCN(Cc3cc(OC)c(OC)cc3[N+](=O)[O-])CC2)c1	i	-20	/	60*	0.17
CC(NCC(O)c1ccc([N+](=O)[O-])cc1)C12CC3CC(CC(C3)C1)C2 (stereo unspecified)	/	/	/	/	-0.12
COC(=O)c1cc(OC)c(OC)cc1NC(=O)c1c(C)noc1C	i	/	-38	-2	/
CCc1cc2cc3c(cc2nc1SCC(=O)Nc1nnc(C)s1)OCCO3	i	11	18	-4	0.89
Cc1ccc(Nc2c(-c3ccccc3O)nc3cnccn23)cc1	i	23	/	79*	-1.4
Cc1ccc(S(=O)(=O)CCN2C=CC(C(F)(F)F)=NCC2)cc1	/	/	/	/	0.82
CCOC(=O)N1CCC(=NNc2ccnc3cc(Cl)ccc23)CC1	i	29	i	61*	-0.24
O=C1Nc2ccccc2N(O)N1c1cc(-c2ccccc2)[nH]n1	i	13	85*	-4	0.41
O=S(=O)(Nc1ncccn1)c1ccc(NC(=S)NCCc2ccccc2)cc1	i	5	-14	-10	-0.58
COc1ccccc1OCC(O)Cn1c(=N)n(CCN2CCCCC2)c2ccccc21 (stereo unspecified)	+	9	45	65*	-5
Cc1nn(-c2ccccc2)c(C)c1/C=N/NC(=O)CSc1nnc(SCc2ccc(Cl)cc2)s1	i	-6	/	2	-0.92
CCN1CCc2c(sc(NC(=S)NC(=O)c3ccco3)c2C(N)=O)C1	/	/	/	/	0.23
O=C(C1CCCN(Cc2ccccc2)C1)N1CCc2ccccc2C1 (stereo unspecified)	i	-12	42	96*	/
BrC(=C\c1ccccc1)/C=N/Nc1nc(N2CCOCC2)nc(N2CCOCC2)n1	i	16	-100	86*	-1.1
CCOc1cc(/C=C/C(=O)Nc2ccc(C(=O)NCCN(CC)CC)cc2)ccc1OCC(C)C	i	-5	29	53*	-5
Cc1nnc(-c2ccccc2)c(=O)n1/N=C/c1c(O)ccc2ccccc12	i	20	/	98*	0.05
COc1cc(/C=N/N=C/c2c[nH]c(=O)c(C#N)c2Nc2ccccc2)ccc1O	/	/	/	/	0.02
CCOc1ccccc1N(CC(=O)NC1CCCCC1)S(C)(=O)=O	i	-12	/	-8	0.82
Cc1ccc(NC(=O)c2nc[nH]c2C(=O)Nc2ccc(C)cc2)cc1	i	13	-14	-5	-0.41
COc1ccc(C(NC(=O)c2c(F)c(F)c(F)c(F)c2F)c2ccccc2)cc1 (stereo unspecified)	i	29	/	95*	-3
Cc1cc(/C=N/NC(=O)c2ccc(O)cc2)c(C)n1CC(C)C	/	/	/	/	-0.57
CCOc1c2ccc(C(=O)NCC34CC5CC(CC(C5)C3)C4)cc2nn1CC	i	9	/	86*	2.1
CCCCn1nc(C(=O)Oc2ccc3c(C)cc(=O)oc3c2)c2ccccc2c1=O	i	-3	/	-6	0
Cc1ccc(NC2=CC(=O)C(=O)c3ccccc32)cc1	i	65*	-24	99*	/
SMILES	Autophagy HCS	WT yeast gro inh	Insulin prom inh	L major viab	Insulin prom up
COc1ccc(Cn2nnnc2C(c2cccs2)N2CCCCCC2)cc1 (stereo unspecified)	i	27	-5	57*	-0.08
CCOC(=O)C(=O)/C(=C\N(C)C)c1onc(-c2c(Cl)cccc2Cl)c1C(=O)OC	i	-5	13	-8	0.66
COc1ccccc1C1CC(c2ccccc2)=NN1C(=S)Nc1ccccc1 (stereo unspecified)	i	14	/	79*	-1.5
C=CCn1c(SCC(=O)N2CCOCC2)nc2sc3c(c2c1=O)CCCC3	+	14	11	12	-2.6
O=C(NCc1ccccc1Cl)c1ccc2nc[nH]c2c1	i	-6	-20	-5	0.24
COC(=O)c1c(NC(=O)COC(=O)[C@@H](NS(=O)(=O)c2ccc(C)cc2)C(C)C)sc2c1CCC2	i	33	-61	94*	-0.09
Cc1cc(Br)c2c(c1)/C(=C/C(=O)c1cccs1)C(=O)N2	i	49	/	100*	-0.02
COc1ccc(C(=O)c2ccc(N(C)C)cc2)c(OC)c1	i	-6	-127	-7	0
Nc1nc(CN2CCC(Cc3ccccc3)CC2)nc(Nc2ccccc2)n1	i	21	0	100*	/
